# RecA intein inh: inhibitors of M. tuberculosis RecA intein splicing; P9WHJ3; inhibition, % (concentration not given with the values); cell-free RecA intein splicing, fluorescence; hit rate 0.75% among 290,000; AID 2221; in the data active = inhibition above about 30%
# 3CLpro inhibitor: SARS-CoV 3CLpro protease inhibition | P0C6X7 | recombinant SARS-CoV 3CLpro, quenched FRET peptide cleavage | inhibition, % at 6 µM | hit rate 0.14% among 290,000; in the data active = inhibition above about 12%
# Mtb hypoxia rep: reduces hypoxia-regulated biosensor signal in M. tuberculosis | M. tuberculosis hypoxia-regulated fluorescent reporter, fluorescence | fluorescence inhibition, % (test concentration not listed) | hit rate 0.1% among 300,000; in the data active = fluorescence inhibition mostly above about 23%, no sharp cut-off; inactive = mostly below about 17%
# BJeLR viability: BJeLR cell viability loss; BJeLR (HRASV12) viability, CellTiter-Glo ATP luminescence, 48 h; inhibition, % (test concentration not listed); hit rate 0.17% among 300,000; in the data active = inhibition above about 50%
# PrPC surface inh: inhibitors of human cell surface prion protein PrPC; TR-FRET read-out; inhibition, % at 13.8 µM; P04156; hit rate 0.43% among 370,000; in the data active = inhibition above about 24%
# PrP UTR inh: inhibition of PrP 5' UTR reporter expression; cell-based PrP 5' UTR mRNA reporter, plate reader; AID 488862; inhibition, % (concentration not given with the values); hit rate 0.35% among 340,000; in the data active = inhibition above about 52%
# PrPC confirm: cell surface PrPC inhibition, TR-FRET confirmation; cell surface PrPC level; shares compounds with PrPC surface inh; hit rate 65% among 1,500; AID 743200; inhibition, % at 13.8 µM; in the data active = inhibition above about 25%
# LD9 tox: counter-screen for PrPc inhibitors: cytotoxicity in LD9 cells | shares compounds with PrPC surface inh | luminescence viability | inhibition, % at 13.8 µM | hit rate 29% among 1,500; in the data active = inhibition above about 9.5%
# A number is an active result; 0 = inactive; - = not tested or not shown. A selection: hits, their analogues and other compounds. The true share with any hit is near 1.4%.
SMILES,RecA intein inh,3CLpro inhibitor,Mtb hypoxia rep,BJeLR viability,PrPC surface inh,PrP UTR inh,PrPC confirm,LD9 tox
Cc1cc2ccccc2n1CCNC(=O)c1ccc(S(=O)(=O)N2CCOCC2)cc1,0,0,0,0,27,0,0,0
O=C(NNc1ccccc1)C(=O)NNS(=O)(=O)c1ccc(CCCl)cc1,0,0,0,0,26.8,0,0,0
COC(=O)C1CC[C@@](C)(c2ccc(OC)cc2)C1(C)C (stereo not given in full),-,-,0,-,-,-,-,-
CCN1CCc2c(sc(NC(=O)c3ccc(S(=O)(=O)N4CCCCCC4)cc3)c2C(=O)NC)C1,0,0,0,0,52,0,0,0
CC1(C)Cc2ccccc2C(Nn2cnnc2)=N1,0,0,0,0,0,0,-,-
COc1cccc(-c2c(C(=O)NN=Cc3ccsc3)nnn2-c2nonc2N)c1,-,-,0,-,-,-,-,-
COc1ccc(C2CC(=O)C=C(c3ccc4ncccc4c3)C2)cc1 (stereo not given),-,-,0,-,-,-,-,-
Cc1cc2ccccc2n1CCNC(=O)Cc1cccc2ccccc12,0,0,0,0,41,0,0,0
COc1ccc(C2C3C(=O)N(C(C)(C)C)C(=O)C3[C@]3(Cc4ccc(Cl)cc4)C(=O)N(c4ccc(C)cc4)C(=O)N23)cc1 (stereo not given in full),-,-,0,-,-,-,-,-
CSc1nc2c([nH]1)c(=S)n(C)c(=O)n2C,-,-,0,-,34.0,0,0,0
Cc1ccc(S(=O)(=O)Nc2ccccc2N(C)S(=O)(=O)c2ccc(C)cc2)cc1,0,-,0,0,25.6,0,0,9.7
O=[N+]([O-])c1ccc(/C=C/c2ccc3ccccc3n2)cc1,-,0,0,0,0,0,-,-
Cc1nn(-c2ccc(F)cc2)c(Cl)c1C=NNC(=O)c1cccc(S(=O)(=O)N2CCCC2)c1,-,-,0,-,-,-,-,-
C#CCOCCOCCOCCNc1nc(N2CCN(C(=O)C(CC(N)=O)n3cc(C(N)C(C)C)nn3)CC2)nc(N2CCN(C(=O)C(CCCN=C(N)N)n3cc(C(N)C(C)CC)nn3)CC2)n1 (stereo not given),-,-,0,-,-,-,-,-
CCC(=O)N1CC2(CC(c3cccc(NC(=O)COc4ccc(Cl)cc4)c3)=NO2)CC1C(N)=O (stereo not given),-,-,0,-,-,-,-,-
Cc1cc(SCC(=O)NC2CCCC2)nc2ccccc12,0,0,0,0,28,0,39,0
COc1cccc(NC(=O)CCSc2ccc3ccccc3n2)c1,0,0,0,0,68,0,84,0
O=C1COc2cc(O)ccc21,-,-,0,-,28.0,0,0,0
Cc1ccc(C(=O)c2c3ccccc3[n+]([O-])n2CCC(=O)O)cc1,-,-,0,-,0,0,-,-
C#CCOCCOCCOCCNc1nc(N2CCN(C(=O)C(CCCCN)n3cc(C(N)CC(N)=O)nn3)CC2)nc(N2CCN(C(=O)C(CC(N)=O)n3cc(C(N)C(C)CC)nn3)CC2)n1 (stereo not given),-,-,0,-,-,-,-,-
COc1cc2c(c(O)c1OC)C1Cc3ccc(OC)c(OC)c3CN1CC2 (stereo not given),-,-,-,-,0,-,-,-
CCN(CC)C(=O)CSc1nc(O)c(Cc2ccccc2)c(=O)n1-c1ccc(C)cc1,0,0,0,0,0,0,-,-
COc1ccc(C(=O)Nc2ccc(-c3cn4ccsc4n3)cc2)cc1S(=O)(=O)N1CCOCC1,0,0,0,0,77.4,0,51.4,0
Cc1nonc1NC(=O)CSc1nc(C2CCCCC2)nc2ccccc12,0,0,0,0,50.1,0,53.5,0
CN(CC(=O)Nc1ccccc1C(F)(F)F)C(=O)c1cc(-c2cccs2)nn1-c1ccccc1,0,-,0,0,25,0,49,0
SMILES,RecA intein inh,3CLpro inhibitor,Mtb hypoxia rep,BJeLR viability,PrPC surface inh,PrP UTR inh,PrPC confirm,LD9 tox
C=CC(=O)N1C/C(=C/c2ccc(F)cc2)C(=O)/C(=C\c2ccc(F)cc2)C1,-,-,-,-,41.2,0,0,75.0
Oc1c(C=C2N=c3ccccc3=N2)sc(=S)n1-c1ccc(F)cc1,0,0,0,0,0,0,-,-
Cc1cc(=O)oc2cc(OC(=O)CCN3C(=O)c4ccccc4C3=O)ccc12,0,0,0,0,0,0,-,-
O=C(NCc1ccccc1)c1ccccc1Br,0,0,0,0,0,0,-,-
CC(=O)NC(c1ccc(Cl)cc1)c1ccc2cccnc2c1O (stereo not given),-,-,0,-,40,0,35,33
NS(=O)(=O)c1cccc(NC(=O)CSc2ncnc3ccccc23)c1,0,0,0,0,37.1,0,36.0,0
CCOc1cc(/C=C/C(=O)c2ccc(O)cc2)ccc1OCC(=O)N(C)C,0,0,0,0,0,0,-,-
COc1cc2c(cc1OC)-c1c3c(cc4c1C(C2)N(C)CC4)OCO3 (stereo not given),-,-,0,-,-,-,-,-
O=C(O)c1cc(-c2ccc(Br)s2)nc2ccccc12,0,0,0,0,33,0,53,0
O=C(COc1ccc2ccccc2c1Br)Nc1ccncc1,0,0,0,0,60.0,0,68.9,0
O=C1OCCC1Sc1ncnc2sc3c(c12)CCC3 (stereo not given),0,0,0,0,56.1,0,63.7,0
CO[C@H]([C@H](C)/C=C/N(C)C=O)[C@@H](C)C(=O)CC[C@H](C)[C@H](O)[C@H](C)[C@H]1OC(=O)/C=C/C(C)=C/[C@H](O)[C@H](OC)C[C@@H]2C=CC[C@@H](C[C@H](OC)[C@@H](CO)[C@@H](OC)C[C@@H](OC)[C@@H]1C)O2,-,-,-,-,37.5,-,31.8,23.4
Cc1c(OCC(N)=O)ccc2c(-c3ccccc3)cc(=O)oc12,0,0,0,0,26.6,0,0,0
COc1cc(C(c2c(C)n(C)n(-c3ccccc3)c2=O)c2c(C)n(C)n(-c3ccccc3)c2=O)cc(Br)c1O,0,0,0,0,0,0,-,-
CC(C)N1CCc2c(sc(NC(=O)C3CCCCC3)c2C(N)=O)C1,0,0,0,0,32.2,0,0,0
C/C(C=NNC(=O)CSc1nnc(SCc2ccccc2)s1)=C\c1ccco1,-,-,0,-,-,-,-,-
CCOc1cc(C=NNC(=O)CCc2n[nH]c(=O)[nH]c2=O)ccc1O,-,-,0,-,-,-,-,-
O=c1nc(N/N=C/c2ccccn2)cn[nH]1,-,0,-,0,25,0,0,9.5
CN(N=Cc1ccc(C(C)(C)C)cc1)C1=NCCN1,-,-,0,-,-,-,-,-
Cc1ccccc1Cn1cc(NC(=O)c2cc(-c3ccco3)on2)cn1,0,0,0,0,30,0,0,0
CN(C)S(=O)(=O)c1cccc(-c2nn(-c3ccccc3)cc2/C=C(/C#N)C(=O)NCc2ccco2)c1,0,0,0,0,28.9,0,0,0

# Compound activity deposited in PubChem by several laboratories.
